Data as given in PMC5540273 (PLoS ONE, 2017).
Several values for one entry are separate records, joined by “and”; a condition that tells them apart may be missing. Equal entries are not always repeated. Where two headings read alike, the source gives them in different places.

Experiments:
[1] = test system: BLK; details: concentration: 1 μM, replicates: in singlicate, n = 1
[2] = test system: BMPR1A; details: concentration: 1 μM, replicates: in singlicate, n = 1
[3] = test system: BMPR1B; details: concentration: 1 μM, replicates: in singlicate, n = 1
[4] = test system: BMPR2; details: concentration: 1 μM, replicates: in singlicate, n = 1
[5] = test system: BMX; details: concentration: 1 μM, replicates: in singlicate, n = 1
[6] = test system: BRAF; details: concentration: 1 μM, replicates: in singlicate; n = 1
[7] = test system: T1, BRK; details: concentration: 1 μM, replicates: in singlicate, n = 1
T1 construct: gene PTK6

[8] = test system: BRSK1; details: concentration: 1 μM, replicates: in singlicate, n = 1
[9] = test system: BRSK2; details: concentration: 1 μM, replicates: in singlicate, n = 1
[10] = test system: BTK; details: concentration: 1 μM, replicates: in singlicate; n = 1
[11] = test system: BUB1; details: concentration: 1 μM, replicates: in singlicate, n = 1
[12] = test system: CAMK1B; details: concentration: 1 μM, replicates: in singlicate, n = 1
[13] = test system: CAMK1D; details: concentration: 1 μM, replicates: in singlicate, n = 1
[14] = test system: CAMK1G; details: concentration: 1 μM, replicates: in singlicate, n = 1
[15] = test system: CAMK1; details: concentration: 1 μM, replicates: in singlicate, n = 1
[16] = test system: CAMK2A; details: concentration: 1 μM, replicates: in singlicate, n = 1
[17] = test system: CAMK2B; details: concentration: 1 μM, replicates: in singlicate, n = 1
[18] = test system: CAMK2D; details: concentration: 1 μM, replicates: in singlicate, n = 1
[19] = test system: CAMK2G; details: concentration: 1 μM, replicates: in singlicate, n = 1
[20] = test system: CAMK4; details: concentration: 1 μM, replicates: in singlicate, n = 1
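Note: KINOMEscan kinase panel screen.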

SMILES: CCc1ccnc(/C=C/c2n[nH]c3cc(Sc4ccccc4C(=O)NC)ccc23)c1
- %Inh [1]: 17%
- %Inh [2]: 0%
- %Inh [3]: 0%
- %Inh [4]: 17%
- %Inh [5]: 0%
- %Inh [6]: 4%
- %Inh [7]: 0%
- %Inh [8]: 27%
- %Inh [9]: 17%
- %Inh [10]: 0%
- %Inh [11]: 49%
- %Inh [12]: 8%
- %Inh [13]: 0%
- %Inh [14]: 2%
- %Inh [15]: 0%
- %Inh [16]: 4%
- %Inh [17]: 0%
- %Inh [18]: 9%
- %Inh [19]: 18%
- %Inh [20]: 0%

SMILES: N#Cc1ccc(-c2cc(-c3c[nH]nc3-c3ccccn3)ccn2)cc1 [GW693028]
- %Inh [1]: 17%
- %Inh [2]: 0%
- %Inh [3]: 15%
- %Inh [4]: 6%
- %Inh [5]: 5%
- %Inh [6]: 11%
- %Inh [7]: 30%
- %Inh [8]: 0%
- %Inh [9]: 0%
- %Inh [10]: 0%
- %Inh [11]: 34%
- %Inh [12]: 3%
- %Inh [13]: 1%
- %Inh [14]: 0%
- %Inh [15]: 1%
- %Inh [16]: 0%
- %Inh [17]: 1%
- %Inh [18]: 0%
- %Inh [19]: 13%
- %Inh [20]: 0%

SMILES: O=C(NCCNc1ccnc(Nc2ccc(F)cc2)n1)c1cc2ccccc2s1 [GSK1379874]
- %Inh [1]: 23%
- %Inh [2]: 0%
- %Inh [3]: 0%
- %Inh [4]: 15%
- %Inh [5]: 1%
- %Inh [6]: 0%
- %Inh [7]: 29%
- %Inh [8]: 0%
- %Inh [9]: 0%
- %Inh [10]: 0%
- %Inh [11]: 49%
- %Inh [12]: 0%
- %Inh [13]: 1%
- %Inh [14]: 0%
- %Inh [15]: 1%
- %Inh [16]: 0%
- %Inh [17]: 0%
- %Inh [18]: 7%
- %Inh [19]: 18%
- %Inh [20]: 0%

SMILES: COc1ccc(Nc2nccc(N3CCC(NC(=O)Nc4cccc(C(C)=O)c4)C3)n2)cc1 (centres unmarked) [GSK1379731]
- %Inh [1]: 35%
- %Inh [2]: 0%
- %Inh [3]: 0%
- %Inh [4]: 0%
- %Inh [5]: 0%
- %Inh [6]: 0%
- %Inh [7]: 7%
- %Inh [8]: 0%
- %Inh [9]: 0%
- %Inh [10]: 0%
- %Inh [11]: 0%
- %Inh [12]: 13%
- %Inh [13]: 40%
- %Inh [14]: 0%
- %Inh [15]: 37%
- %Inh [16]: 0%
- %Inh [17]: 0%
- %Inh [18]: 1%
- %Inh [19]: 11%
- %Inh [20]: 0%

SMILES: CCCCCc1nc2c(N)ncnc2n1CCCCC [SKF-97255]
- %Inh [1]: 16%
- %Inh [2]: 19%
- %Inh [3]: 0%
- %Inh [4]: 40%
- %Inh [5]: 3%
- %Inh [6]: 0%
- %Inh [7]: 0%
- %Inh [8]: 0%
- %Inh [9]: 22%
- %Inh [10]: 0%
- %Inh [11]: 0%
- %Inh [12]: 0%
- %Inh [13]: 0%
- %Inh [14]: 15%
- %Inh [15]: 0%
- %Inh [16]: 0%
- %Inh [17]: 0%
- %Inh [18]: 6%
- %Inh [19]: 0%
- %Inh [20]: 21%

SMILES: [2H]C([2H])(c1cccc(C(F)(F)F)c1C)n1ccn2c(=O)nc(N3CCOCC3)cc12 [GSK2336394]
- %Inh [1]: 25%
- %Inh [2]: 1%
- %Inh [3]: 0%
- %Inh [4]: 0%
- %Inh [5]: 9%
- %Inh [6]: 44%
- %Inh [7]: 18%
- %Inh [8]: 7%
- %Inh [9]: 0%
- %Inh [10]: 0%
- %Inh [11]: 52%
- %Inh [12]: 26%
- %Inh [13]: 0%
- %Inh [14]: 0%
- %Inh [15]: 0%
- %Inh [16]: 0%
- %Inh [17]: 0%
- %Inh [18]: 7%
- %Inh [19]: 3%
- %Inh [20]: 16%

SMILES: Cn1cc(-c2ccc3c(c2)CCN3C(=O)Cc2ccccc2Cl)c2c(N)ncnc21 [GSK2608885]
- %Inh [1]: 99.2%
- %Inh [2]: 10%
- %Inh [3]: 0%
- %Inh [4]: 0%
- %Inh [5]: 93.2%
- %Inh [6]: 90.5%
- %Inh [7]: 95.3%
- %Inh [8]: 0%
- %Inh [9]: 6%
- %Inh [10]: 95.6%
- %Inh [11]: 25%
- %Inh [12]: 33%
- %Inh [13]: 22%
- %Inh [14]: 13%
- %Inh [15]: 44%
- %Inh [16]: 0%
- %Inh [17]: 0%
- %Inh [18]: 17%
- %Inh [19]: 34%
- %Inh [20]: 0%

SMILES: CN1c2ccc(NCc3ccc(F)cc3)cc2-c2c(cnn2C)S1(=O)=O
- %Inh [1]: 0%
- %Inh [2]: 0%
- %Inh [3]: 1%
- %Inh [4]: 0%
- %Inh [5]: 0%
- %Inh [6]: 17%
- %Inh [7]: 0%
- %Inh [8]: 0%
- %Inh [9]: 0%
- %Inh [10]: 0%
- %Inh [11]: 0%
- %Inh [12]: 0%
- %Inh [13]: 0%
- %Inh [14]: 0%
- %Inh [15]: 0%
- %Inh [16]: 0%
- %Inh [17]: 0%
- %Inh [18]: 3%
- %Inh [19]: 15%
- %Inh [20]: 22%

SMILES: CN1c2ccc(CNc3ccc(F)cc3)cc2-c2c(cnn2C)S1(=O)=O
- %Inh [1]: 0%
- %Inh [2]: 0%
- %Inh [3]: 0%
- %Inh [4]: 0%
- %Inh [5]: 0%
- %Inh [6]: 36%
- %Inh [7]: 0%
- %Inh [8]: 0%
- %Inh [9]: 0%
- %Inh [10]: 0%
- %Inh [11]: 0%
- %Inh [12]: 0%
- %Inh [13]: 50%
- %Inh [14]: 0%
- %Inh [15]: 63%
- %Inh [16]: 0%
- %Inh [17]: 1%
- %Inh [18]: 4%
- %Inh [19]: 0%
- %Inh [20]: 0%

SMILES: NCCNS(=O)(=O)c1ccc(-c2ccnc3[nH]ccc23)cc1 [GSK977617]
- %Inh ([1]; 1 µM): 49% and 16%
- %Inh ([2]; 1 µM): 10% and 0%
- %Inh ([3]; 1 µM): 0% and 22%
- %Inh ([4]; 1 µM): 18% and 27%
- %Inh ([5]; 1 µM): 2% and 0%
- %Inh [6]: 0%
- %Inh ([7]; 1 µM): 0% and 9%
- %Inh ([8]; 1 µM): 28% and 5%
- %Inh ([9]; 1 µM): 25% and 0%
- %Inh [10]: 0%
- %Inh ([11]; 1 µM): 69% and 81%
- %Inh ([12]; 1 µM): 52% and 70%
- %Inh ([13]; 1 µM): 78% and 72%
- %Inh ([14]; 1 µM): 44% and 21%
- %Inh ([15]; 1 µM): 58% and 42%
- %Inh ([16]; 1 µM): 16% and 6%
- %Inh ([17]; 1 µM): 2% and 0%
- %Inh ([18]; 1 µM): 42% and 23%
- %Inh ([19]; 1 µM): 42% and 20%
- %Inh ([20]; 1 µM): 59% and 44%
